Among the test systems are HT29 colon; SNB-75 CNS; SNB-19 CNS; U251 CNS; PC-3 prostate; SK-MEL-5 melanoma; UACC-62 melanoma; LOX IMVI melanoma; SK-MEL-28 melanoma; SK-MEL-2 melanoma; SN12C renal; UO-31 renal; TK-10 renal; ACHN renal; CAKI-1 renal; A498 renal; CCRF-CEM leukemia; MOLT-4 leukemia; SR leukemia.
Common to all, as to assay: NCI-60 one-dose screen, 48 h (100 = growth as untreated, 0 = no growth, -100 = all killed)
Conditions in all cases: 10 µM

About 83,000 compounds went through this panel and 20% of them were active in at least one assay; those are over-represented in the sample as a whole.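 Plates (96-well) were seeded with cells, treated with compound at one concentration, and incubated for 48 hours before percent growth was determined.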 Unmarked numbers belong to inactive results. The source made the active and inactive calls. How the source made its calls: active means growth percent below 10; inactive means the rest.

Regarding `CC(=O)C1CCC2C3CC(F)C4=CC(=O)CCC4(C)C3C(O)CC12C` (centres undefined), the growth is 101% in the assay on HT29 colon; 103% in the assay on SNB-75 CNS; 109% in the assay with SNB-19 CNS; 104% in the assay on U251 CNS; 90.6% in the assay on PC-3 prostate; 102% with SK-MEL-5 melanoma. The growth in the assay with UACC-62 melanoma is 103%; in the assay on LOX IMVI melanoma it was 101%; with SK-MEL-28 melanoma, 112%; in the assay with SK-MEL-2 melanoma, 137%; in the assay with SN12C renal, 92%; with UO-31 renal it was 75.8%. The growth in the assay with TK-10 renal is 122%; with ACHN renal it was 99.7%; with CAKI-1 renal, 96.1%; in the assay with A498 renal it was 116%; in the assay on CCRF-CEM leukemia it was 93.6%; in the assay on MOLT-4 leukemia, 85.8%. Moreover, the growth with SR leukemia is 92.9%.
Turning to `CN(C)c1ccc(N=C2C=CC(=O)c3ccccc32)cc1`, the growth in the assay on HT29 colon is 61.4%; in the assay on SNB-75 CNS, 84.7%; in the assay with SNB-19 CNS it was 70.7%; in the assay with U251 CNS, 87.5%; with PC-3 prostate, 65.2%; with SK-MEL-5 melanoma, -56.1% (active). The growth with UACC-62 melanoma is 22.5%; in the assay with LOX IMVI melanoma, 40.9%; with SK-MEL-28 melanoma, 73.6%; in the assay with SK-MEL-2 melanoma, 64.9%; in the assay on SN12C renal it was 55.4%; in the assay on UO-31 renal it was 48.8%. The growth with TK-10 renal is 111%; in the assay on ACHN renal, 79.5%; with CAKI-1 renal, 80.9%; in the assay on A498 renal, 91.3%; in the assay with CCRF-CEM leukemia, 70.5%; in the assay on MOLT-4 leukemia, 77.6%.
`COc1ccc(-c2nc3sc(-c4ccccc4)c(-c4ccccc4)n3c2/C=C/C(=O)c2ccccn2)cc1`: the growth is 34.7% in the assay on HT29 colon; 29.1% in the assay on SNB-75 CNS; 97.1% with SNB-19 CNS; 85.4% with U251 CNS; 3.71% (active) in the assay with PC-3 prostate; 70.9% with SK-MEL-5 melanoma. Moreover, the growth in the assay with UACC-62 melanoma is 104%; with LOX IMVI melanoma it was 90.5%; with SK-MEL-28 melanoma, 104%; with SK-MEL-2 melanoma it was 67.3%; with SN12C renal, 86.6%; in the assay on UO-31 renal it was 66%. The growth in the assay with TK-10 renal is 90.7%; in the assay on ACHN renal, 66.2%; in the assay with CAKI-1 renal, 87.1%; with A498 renal, 96.1%; in the assay with CCRF-CEM leukemia, 52.4%; with MOLT-4 leukemia, 45.7%. Besides, the growth with SR leukemia was 78.4%.
Turning to `CCCCCCc1cc(N=Nc2ccc(S(=O)(=O)Nc3cc(C)nc(C)n3)cc2)c(O)cc1O`, the growth in the assay on HT29 colon is 95.6%; with SNB-75 CNS, 91.8%; in the assay on SNB-19 CNS it was 103%; in the assay on U251 CNS, 100%; in the assay on PC-3 prostate, 96.2%; in the assay with SK-MEL-5 melanoma, 98.9%. The growth in the assay on UACC-62 melanoma is 105%; with LOX IMVI melanoma, 96.2%; in the assay on SK-MEL-28 melanoma it was 115%; with SK-MEL-2 melanoma, 90.5%; in the assay with SN12C renal, 97.2%; in the assay with UO-31 renal it was 74.5%. Besides, the growth in the assay with TK-10 renal is 107%; with ACHN renal, 99.1%; with CAKI-1 renal it was 98.9%; with A498 renal, 98.7%; with CCRF-CEM leukemia, 94.8%; in the assay on MOLT-4 leukemia, 88.7%. In addition, the growth with SR leukemia was 91.9%.
Take `Fc1cc(C(F)(F)F)ccc1-c1cncnc1NC1CCCCCC1`: the growth in the assay on HT29 colon is 110%; in the assay on SNB-75 CNS, 80.3%; with SNB-19 CNS, 94.2%; in the assay with U251 CNS, 79.9%; in the assay with PC-3 prostate, 87.1%; with SK-MEL-5 melanoma, 92.2%. Besides, the growth in the assay with UACC-62 melanoma was 78.9%; in the assay with LOX IMVI melanoma it was 98.3%; in the assay on SK-MEL-28 melanoma, 111%; with SK-MEL-2 melanoma, 98.8%; with SN12C renal, 89.7%; in the assay with UO-31 renal, 79.9%. In addition, the growth in the assay with TK-10 renal was 113%; in the assay with ACHN renal, 91.5%; with CAKI-1 renal, 85.5%; in the assay on A498 renal, 49.6%; in the assay with CCRF-CEM leukemia it was 91.2%; with MOLT-4 leukemia, 98.1%. Also, the growth in the assay with SR leukemia was 118%.
For the compound `COc1ccc(Nc2ccnc(NCCNc3ccnc4cc(Cl)ccc34)n2)cc1`, the growth in the assay with HT29 colon is 9.08% (active); in the assay on SNB-75 CNS, 78.9%; in the assay on SNB-19 CNS it was 67.4%; in the assay on U251 CNS, 59.1%; with PC-3 prostate, 30.1%; with SK-MEL-5 melanoma, -50.8% (active). In addition, the growth in the assay on UACC-62 melanoma was 74.9%; in the assay on LOX IMVI melanoma, 8.82% (active); in the assay with SK-MEL-28 melanoma, -29% (active); in the assay on SK-MEL-2 melanoma, 71.8%; in the assay with SN12C renal it was 57.7%; in the assay on UO-31 renal it was 44.8%. In addition, the growth in the assay with TK-10 renal is 71.6%; with ACHN renal it was 57.3%; in the assay with CAKI-1 renal, 60.6%; with A498 renal it was 37.3%; with CCRF-CEM leukemia it was 42.1%; in the assay on MOLT-4 leukemia it was 18%.
Regarding `O=C(O)CCCCSc1ncnc2nc[nH]c12`, the growth was 106% in the assay on HT29 colon; 102% with SNB-75 CNS; 107% with SNB-19 CNS; 95.5% with U251 CNS; 99.1% in the assay on PC-3 prostate; 101% with SK-MEL-5 melanoma. For the same compound, the growth in the assay with UACC-62 melanoma is 111%; in the assay on LOX IMVI melanoma, 92.3%; with SK-MEL-28 melanoma, 112%; in the assay with SK-MEL-2 melanoma, 92.4%; in the assay on SN12C renal, 107%; with UO-31 renal, 70%. Besides, the growth in the assay on TK-10 renal is 98%; in the assay with ACHN renal it was 102%; with CAKI-1 renal, 93.5%; in the assay on A498 renal, 132%; with CCRF-CEM leukemia it was 101%; in the assay with MOLT-4 leukemia, 101%.
`Clc1ccc(/C=C2\CCCC3=C2N=C2SC=NN2C3c2ccc(Cl)cc2)cc1` (centres undefined): the growth with HT29 colon is 60.7%; in the assay with SNB-75 CNS it was 93.2%; in the assay with SNB-19 CNS, 96.5%; with U251 CNS it was 84.6%; in the assay on PC-3 prostate it was 96.3%; in the assay with SK-MEL-5 melanoma, 101%. The growth is 80.2% in the assay on UACC-62 melanoma; 55.1% in the assay on LOX IMVI melanoma; 98.4% in the assay with SK-MEL-28 melanoma; 113% in the assay with SK-MEL-2 melanoma; 104% in the assay on SN12C renal; 86.5% in the assay with UO-31 renal. Also, the growth was 112% in the assay with TK-10 renal; 103% in the assay with ACHN renal; 106% in the assay on CAKI-1 renal; 81.7% in the assay on A498 renal; 86.6% in the assay with CCRF-CEM leukemia; 99% in the assay with MOLT-4 leukemia. Besides, in the assay on SR leukemia, the growth was 76.3%.
